Data as given in PubChem BioAssay AID687038 (Broad Institute, 2013).

Assay: endogenous miR-21 quantity in Huh7 cells – cell-based, RT-qPCR, dry powder, selectivity assay for miR-122 inhibitor project, dose response (AID 687038)
Settings: Huh7 miR-21 levels, qRT-PCR, 48 h; series mostly up to 35 µM; relative miR-21 level (fold): at the top concentration;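 active = curve showing a falling signal whose half-maximal concentration is at most twice the top valid dose; inconclusive = flat curve with a moderate drop, or an unreliable fit; inactive = the rest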

Relative miR-21 level (fold), inactive:
COCC(=O)N(C)C[C@H]1Oc2cc(-c3ccc(C#N)cc3)ccc2S(=O)(=O)N([C@@H](C)CO)C[C@H]1C 0.872 fold
C[C@@H]1CN([C@@H](C)CO)S(=O)(=O)c2ccc(C#Cc3ccncc3)cc2O[C@@H]1CN(C)C(=O)C1CCOCC1 0.684 fold
COCC(=O)N(C)C[C@H]1Oc2cc(-c3ccccc3F)ccc2S(=O)(=O)N([C@@H](C)CO)C[C@H]1C 0.547 fold
C[C@@H]1CN([C@H](C)CO)S(=O)(=O)c2ccc(C#Cc3ccncc3)cc2O[C@@H]1CN(C)C(=O)C1CCOCC1 0.867 fold
CCOC(=O)N1CCC(NC(=O)c2ccc3nc(N4CCC(C)CC4)sc3c2)CC1 0.949 fold
C[C@H]1CN([C@@H](C)CO)S(=O)(=O)c2ccc(C#Cc3ccncc3)cc2O[C@@H]1CN(C)C(=O)C1CCOCC1 0.89 fold
O=C(c1ccc(CN2CCOCC2)cc1)N1CCc2ccccc21 1.02 fold
Nc1ccc(Oc2ccc(Cl)cc2)cc1 0.488 fold
CCOC(=O)N1CCC(NC(=O)c2ccc3c(c2)sc2nc(-c4ccccc4)cn23)CC1 1 fold
C[C@@H]1CN([C@H](C)CO)S(=O)(=O)c2ccc(C#Cc3ccncc3)cc2O[C@H]1CN(C)C(=O)C1CCOCC1 0.753 fold
C[C@H]1CN([C@@H](C)CO)C(=O)c2cc(C#Cc3ccccc3F)cnc2O[C@H]1CN(C)C(=O)C1CCCCC1 0.507 fold
C[C@@H]1CN([C@@H](C)CO)S(=O)(=O)c2ccc(C#Cc3ccncc3)cc2O[C@H]1CN(C)C(=O)C1CCOCC1 0.725 fold
O=C(CNCCC1=CCCCC1)Nc1ccccc1N1CCCCCC1 0.482 fold
C[C@H]1CN([C@@H](C)CO)C(=O)c2cc(C#Cc3ccccc3F)cnc2O[C@@H]1CN(C)C(=O)C1CCCCC1 0.5 fold
COCC(=O)N(C)C[C@H]1Oc2cc(C#Cc3cccnc3)ccc2S(=O)(=O)N([C@@H](C)CO)C[C@H]1C 1.05 fold
C[C@H]1CN([C@@H](C)CO)C(=O)c2cc(-c3ccc(C#N)cc3)cnc2O[C@H]1CN(C)C(=O)c1ccccc1 1.1 fold
Cc1cc(C(C)(C)C)cc(S(=O)(=O)NCCc2ccncc2)c1C 1.35 fold
C/C=C/c1cnc2c(c1)C(=O)N([C@@H](C)CO)C[C@H](C)[C@H](CN(C)S(=O)(=O)c1ccc(OC)cc1)O2 1.01 fold
Cc1cccc(NC(=O)Nc2ccc3c(c2)C(=O)N(C)[C@@H]2CC[C@H](CC(=O)NCc4ccccc4Cl)O[C@H]2CO3)c1 2.03 fold
COCC(=O)N(C)C[C@H]1Oc2cc(C#Cc3cccnc3)ccc2S(=O)(=O)N([C@H](C)CO)C[C@H]1C 2.76 fold
COc1ccc(-c2cnc3c(c2)C(=O)N([C@@H](C)CO)C[C@H](C)[C@H](CN(C)S(=O)(=O)c2ccc(OC)cc2)O3)cc1 0.767 fold
C[C@H]1CN([C@@H](C)CO)S(=O)(=O)c2ccc(C#Cc3ccncc3)cc2O[C@H]1CN(C)C(=O)C1CCOCC1 0.804 fold
CO[C@@H]1CN(C)C(=O)c2cc(NC(=O)c3ccc4c(c3)OCO4)ccc2OC[C@H](C)NC[C@@H]1C 1.07 fold
O=C(Nc1ccc(-c2nc3ccccc3o2)cc1)c1cc(-n2cnnc2)ccc1Cl 0.344 fold
Cc1cccc(NC(=O)Nc2ccc3c(c2)C(=O)N(C)[C@@H]2CC[C@@H](CC(=O)NCc4ccccc4Cl)O[C@H]2CO3)c1 1.3 fold
COCC(=O)N(C)C[C@H]1Oc2cc(-c3ccc(C#N)cc3)ccc2S(=O)(=O)N([C@H](C)CO)C[C@H]1C 0.916 fold
Cn1c(=O)c(=O)n(C)c2cc(S(=O)(=O)N3CCOCC3)ccc21 1.13 fold
CCCC#Cc1ccc2c(c1)O[C@H](CN(C)C(=O)c1ccncc1)[C@H](C)CN([C@@H](C)CO)S2(=O)=O 0.809 fold
CCn1cc(C(=O)O)c(=O)c2cc(F)c(N3CCNCC3)nc21 1.59 fold
CN1C(=O)c2cc(NC(=O)c3cccc(F)c3)ccc2OC[C@@H]2O[C@H](CC(=O)O)CC[C@H]21 0.72 fold
CN(CC(=O)Nc1cccc(Cl)c1)S(=O)(=O)c1ccc2c(c1)n(C)c(=O)c(=O)n2C 1.34 fold
CN1C(=O)c2cc(NC(=O)c3cccc(F)c3)ccc2OC[C@H]2O[C@H](CC(=O)O)CC[C@@H]21 0.751 fold
